Data taken from PubChem BioAssay AID743279 (National Center for Advancing Translational Sciences (NCATS), 2014).
Screen size: about 360,000 compounds; about 17,000 (4.7%) were called active. Inconclusive results (about 5%) are left out. What follows is part of a selection rich in actives, with near analogues and random picks from the rest. Unmarked numbers belong to inactive results. No stated cut-off is given here; in the data, active means activity change below about -50%; inconclusive means mostly about -30% to -49%; inactive means weaker than that.

Test: qHTS for Inhibitors of Inflammasome Signaling: IL-1-beta AlphaLISA Primary Screen
Conditions: THP-1 LPS/ATP IL-1B secretion, 16 h; at 57.5 µM, hits give low values
In short: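 THP-1 cells pretreated 1 hr with compounds (up to 57.5 uM final), then stimulated with LPS (250 ng/mL final) plus ATP (1.25 mM final); secreted IL-1B measured by AlphaLISA after 16 hr, decreased signal indicating inhibition.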
On the % scale 0 is the no-effect control and ±100 the full control effect.

In order of falling activity change:
1. CCCCCCCCOC1OC(CO)C(O)C(O)C1NC(C)=O (stereo not given)  48.8%
2. COc1ccc(OC)c(/C=C/C(=O)OCC(=O)Nc2ccc3c(c2)OCCO3)c1  37.8%
3. CN(C)CCCN1C(=O)CSC1c1ccc([N+](=O)[O-])cc1 (stereo not given)  36.5%
4. Clc1ccc(-c2cccc3nccn23)cc1  34.4%
5. Cc1ccc(-c2noc(CSc3nnc(-c4cccs4)n3C)n2)cc1  34.2%
6. CCn1c(SCC(=O)NCC2CCCO2)nc2ccccc21 (stereo not given)  31.3%
7. CCCS(=O)(=O)N1CCC(CCOc2ccccc2)(C(=O)OCC)CC1  30.8%
8. COc1cc(C=C(OC(C)=O)c2ccc3c(c2)OCO3)cc(OC)c1OC  24.5%
9. C[C@@H]1CN([C@@H](C)CO)C(=O)c2c(c3ccccc3n2C)-c2ccccc2CO[C@H]1CN(C)C(=O)C1CC1  23%
10. COc1ccc(C(=O)NCC[N+](C)(C)C)cc1  22.2%
11. COc1ccc(NC2CC(=O)N(C)C2=O)cc1 (stereo not given)  19.6%
12. CN(CC(=O)O)C(=O)c1ccccc1  19.1%
13. Cc1ccc(N2C(=O)SC(N(CC(=O)O)c3ccc(C)cc3)C2=O)cc1 (stereo not given)  18.1%
14. COC(=O)C1=CN(Cc2ccc(OC)c(OC)c2)C=C(C(=O)OC)C1c1cccs1  17.5%
15. NC(=O)c1ncn([C@@H]2O[C@H](CNCc3cnc(N4CCOCC4)s3)[C@@H](O)[C@H]2O)n1  17.3%
16. Cc1c(C(=O)N2CCN(c3ccc(F)cc3)CC2)oc2c1C(=O)CCC2  14.7%
17. Cc1ccc2c(C)c(C(=O)N(C)Cc3ccncn3)oc2c1C  13.6%
18. CC12CCCCC1=CC(=O)CC2 (stereo not given)  13.3%
19. O=C(Nc1ccc(S(=O)(=O)NCC2CCCO2)cc1)c1ccc(F)cc1 (stereo not given)  11.6%
20. Cc1nc2ccccn2c(=O)c1NC(=O)c1ccc(Br)o1  9.2%
21. CC(C)(C)S(=O)(=O)N1Cc2cc(CO)cc(CCO)c2[C@H]1CCO  8.29%
22. O=C(Nc1ccccc1F)c1cc(S(=O)(=O)N2CCCCC2)cs1  6.67%
23. COC1(C2=NCCN2)COc2ccccc2O1 (stereo not given)  6.63%
24. OCC(CO)(CO)NCc1ccc(-c2ccccc2)cc1  6.61%
25. CCOC(=O)CC(=O)CSc1nc(-c2ccccc2)cc(-c2ccc(Cl)cc2)c1C#N  6.24%
26. CSCCC(NC(=O)COc1ccccc1)C(=O)OCCOc1ccc(F)cc1 (stereo not given)  5.31%
27. CCOC(=O)C1(CCOC)CCN(Cc2ccc(C(=O)OC)cc2)CC1  4.83%
28. CCOc1cc(C(=O)O)ccc1OCCOc1ccccc1  4.78%
29. O=C(N[C@@H](Cc1c[nH]c2ccccc12)C(=O)O)OCC1c2ccccc2-c2ccccc21  4.34%
30. C[C@H](CO)N1C[C@H](C)[C@@H](CN(C)C(=O)c2cccc(F)c2)Oc2cc(-c3cncnc3)ccc2S1(=O)=O  3.54%
31. O=C(CSc1nc(C2CC2)nc2ccccc12)Nc1cccc(O)c1  2.55%
32. O=C(NCc1cccnc1)c1ccc2nc([C@@H]3O[C@H](CO)[C@H](O)[C@H](O)[C@H]3O)[nH]c2c1  2.47%
33. CN(/N=C/c1ccccc1)C(=S)c1ccccc1  1.93%
34. Cc1ccc(C)c(NC2=NCC(=O)N2c2ccc3c(c2)OCCO3)c1  1.69%
35. CCOC(=O)N1CCN(C(=O)c2ccc(CN(c3ccc(C)c(C)c3)S(C)(=O)=O)cc2)CC1  1.54%
36. CCc1nc2ccc(C(=O)N3CCC(O)(Cc4ccccc4)CC3)cn2c1N(C)C(=O)Cc1ccccc1  1.17%
37. CC(C)(C)C1CCC(=O)N2CCC[C@]2(c2ccccc2)C1 (stereo not given in full)  0.891%
38. Cc1cn(C2CC(O)C(CO)O2)c(=O)n(CCCc2ccccc2)c1=O (stereo not given)  0%
39. O=C(Cn1cc(C(F)(F)F)ccc1=O)N/N=C/c1ccc(Cl)cc1Cl  0%
40. CC1CN(C(=O)c2ccc3c(c2)OCO3)OC(c2ccccc2)O1 (stereo not given)  -0.281%
41. Cc1nnc(NC(=O)CSc2nc(C3CCCCC3)nc3ccccc23)s1  -0.35%
42. Cc1ccc(S(=O)(=O)n2oc(=O)c(C3CCCCC3)c2N)cc1  -0.476%
43. O=C1c2ccncc2C(=O)N1C1CCCCC1  -1.14%
44. Cn1c(SCC(=O)c2ccccc2)ncc(C(=O)Nc2ccc(F)cc2)c1=O  -2.98%
45. CCOc1cc(-c2cc(-c3ccc(OC)cc3)nc(N)c2C#N)ccc1O  -3.59%
46. COc1ccc(N2C(=O)CC(N3CCC(C(N)=O)CC3)C2=O)cc1 (stereo not given)  -4%
47. O=C(COc1ccc(Cl)cc1)N1CCN(c2cccc(C(F)(F)F)c2)CC1  -4.57%
48. COc1cc2c(cc1OC)CN(C(=O)c1ccc(S(=O)(=O)N3CCCCCC3)cc1)CC2  -4.82%
49. Cc1nnc(NC(=O)C(c2ccccc2)c2ccccc2)s1  -5.78%
50. C/C(=N/Nc1nc(-c2ccccc2)c(CC(=O)O)s1)c1ccccc1  -6.09%
51. O=c1c2ccccc2ncn1CCc1ccncc1  -6.13%
52. CCOC(=O)c1c(S(=O)(=O)NCC(=O)Nc2ccc(C)cc2)c(C)n(C)c1C  -6.41%
53. Cc1csc(NC(=O)C2CCN(S(=O)(=O)c3ccccc3)CC2)n1  -7.33%
54. CN(Cc1ccccc1)C(=O)CCC1CCN(C(=O)c2ccco2)CC1  -7.63%
55. CCCCc1ccc(NC(=O)NCc2cccnc2)cc1  -8.19%
56. COc1ccc(C2SCCN2S(=O)(=O)c2ccccc2)cc1OC (stereo not given)  -9.4%
57. C/C(COc1ccccc1)=N\NC(=O)c1nnn(-c2nonc2N)c1-c1ccc(C)cc1  -10.3%
58. CCc1ccc(OCC2c3cc(OC)c(OC)cc3CCN2C(C)=O)cc1 (stereo not given)  -10.3%
59. CCN(c1ccccc1)S(=O)(=O)c1cc(C(=O)NCc2ccccn2)ccc1C  -10.4%
60. CCCOc1ccc(F)cc1-c1cc(C(=O)Nc2ccc(F)c(Cl)c2)[nH]n1  -11.9%
61. CNC(=O)C[C@H]1C(=O)N(c2ccc(OC)cc2)C[C@@H]1Cc1ccccc1  -12.1%
62. CN(C)C(=O)c1cccc(-c2cnc3c(NC=O)cc(-c4ccc(C(=O)N5CCOCC5)cc4)cn23)c1  -14.1%
63. CCOc1cc(/C=N/NC(=O)c2ccncc2)cc(Br)c1O  -14.1%
64. CCN(CC)C(=O)C1=C(C)N(Cc2ccc(OC)cc2)C(=O)C(CC(=O)NCCCCc2ccccc2)C1 (stereo not given)  -14.3%
65. Cc1ccc([C@H]2C[C@H](O)[C@@H](n3cc(COC(=O)c4ccccc4)nn3)CN2C(=O)C2CCCCC2)cc1  -14.7%
66. Cc1ccc(-c2noc(CSc3nnc(-c4ccncc4)n3-c3ccc(F)cc3)n2)cc1  -15.2%
67. COC(=O)c1c(NC(=O)CN2C(=O)NC(CCc3ccccc3)C2=O)sc2c1CCCCC2 (stereo not given)  -15.4%
68. COc1cccc(-c2noc(C3CCCN(C(=O)c4ccc(F)cc4)C3)n2)c1 (stereo not given)  -17.2%
69. Cc1nnc(NC(=O)c2ccc3nccnc3c2)s1  -17.3%
70. COc1cc(C(=O)OCC(=O)N(CC(C)C)C2CCS(=O)(=O)C2)ccc1OCC(C)C (stereo not given)  -19.9%
71. CC(C)CCC(=O)Nc1cc(S(=O)(=O)N2CCOCC2)ccc1N1CCCC1  -21.6%
72. CCOC(=O)C1(CCOc2ccccc2)CCN(Cc2cc(OC)c(O)cc2Cl)CC1  -22.4%
73. CCOC(=O)c1cnn2c(SC)ncnc12  -22.6%
74. CCOC(=O)C1(CCOc2ccccc2)CCN(C(=O)c2cncs2)CC1  -28.5%

For COc1cc2c(cc1OC)C(C)N(S(=O)(=O)c1cnc(Cl)c(Cl)c1)CC2 (stereo not given), the activity change was -97.4% (active).
For COc1ccc(CC2c3cc(OC)c(OC)cc3CC[N+]2(C)CCC(=O)OCCCCCOC(=O)CC[N+]2(C)CCc3cc(OC)c(OC)cc3C2Cc2ccc(OC)c(OC)c2)cc1OC (stereo not given), the activity change was -63.5% (active).
For CN(O)C(=S)c1ccccc1, the activity change was -116% (active).
With CCOc1cc(-c2cc(-c3ccc(NC(C)=O)cc3)nc(N)c2C#N)ccc1O the activity change was -53.1% (active).
For O=C(CSc1nc(C2CC2)nc2ccccc12)Nc1ccc2c(c1)OCCO2, the activity change was -71.5% (active).
For CCCCCCCCCCCCN1C(=O)CSC1c1cccnc1 (stereo not given), the activity change was -56.2% (active).
With CCOC(=O)C1(CCOc2ccccc2)CCN(Cc2ccc(C#CCCO)cc2)CC1 the activity change was -57.7% (active).
With CCOC(=O)C1(CCOc2ccccc2)CCN(Cc2cc(OC)cc(OC)c2)CC1 the activity change was -89.9% (active).
For COc1ccc(OC)c(/C=C/C(=O)c2ccc3c(c2)OCO3)c1, the activity change was -97.2% (active).
In the case of Cc1ccc2c(C)c(C(=O)N3CCN(c4ccncc4)CC3)oc2c1C, the activity change was -52.1% (active).
With Cc1ccc(NC(=O)c2cnc(SCC(=O)NCC3CCCO3)n(C)c2=O)cc1 (stereo not given) the activity change was -103% (active).
For CC/C(=C(/c1ccccc1)c1ccc(OCC[N+](C)(C)C)cc1)c1ccccc1, the activity change was -61.5% (active).
With COc1ccc(N2C(=O)C3C(C2=O)C(C(=O)c2ccccc2)N2CCCC32)cc1 (stereo not given) the activity change was -82.1% (active).
In the case of Cc1ccc(-c2noc(CSc3nnnn3-c3ccccc3)n2)cc1, the activity change was -64.8% (active).
With CSCCC(NC(=O)COc1ccccc1)C(=O)N1CCN(c2cccc(C(F)(F)F)c2)CC1 (stereo not given) the activity change was -61.8% (active).
With Cc1nnc(NC(=O)Nc2ccc(Cl)c(Cl)c2)s1 the activity change was -94% (active).
